Rows were chosen to be rich in hits. Some 27% of all compounds tested hit in one or more screens of this group.
CYP2C19 inhib = blockers of cytochrome P450 2C19 activity – biochemical, luminescence, ADME assay, primary screen; CYP2C19 Supersomes, luciferin-H EGE luminescence, 30 min; inhibition, % at 5 µM; hit rate 21% among 96,000; AID 778, 2007;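 active means CYP2C19 inhibition above a set limit at 5 µM in the primary screen, cut at about 50% in these data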;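 further: plate controls were negative control wells for no effect and 2.5 mM tranylcypromine positive control for full effect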
CYP2C9 inh = blockers of cytochrome P450 2C9 activity – biochemical, luminescence, ADME assay, primary screen; inhibition, % at 5 µM; CYP2C9 Supersomes, luciferin-H conversion; AID 777, 2007; hit rate 20% among 96,000;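 active means blocking of liver enzyme CYP2C9 beyond about 50% at 5 µM, limit read from the data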
Target sequence (P11712 whole entry, looked up): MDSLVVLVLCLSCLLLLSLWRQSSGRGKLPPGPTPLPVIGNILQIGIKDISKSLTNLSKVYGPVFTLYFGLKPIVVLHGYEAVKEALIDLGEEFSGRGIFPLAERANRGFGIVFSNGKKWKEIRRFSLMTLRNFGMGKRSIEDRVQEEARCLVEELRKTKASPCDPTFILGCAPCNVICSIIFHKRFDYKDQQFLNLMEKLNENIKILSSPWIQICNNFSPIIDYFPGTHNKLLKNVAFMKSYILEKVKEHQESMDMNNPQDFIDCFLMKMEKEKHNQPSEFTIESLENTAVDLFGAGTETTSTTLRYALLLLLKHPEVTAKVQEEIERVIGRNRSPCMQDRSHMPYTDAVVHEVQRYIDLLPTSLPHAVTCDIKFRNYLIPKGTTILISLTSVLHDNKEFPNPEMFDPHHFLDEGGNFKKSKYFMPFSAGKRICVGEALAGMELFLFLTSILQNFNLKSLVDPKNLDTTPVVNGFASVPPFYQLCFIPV
EphB4 ephrin blk = EphB4-ephrin-B2 interaction antagonists, primary screen, biochemical, TNYL-RAW peptide probe, fluorescence polarization | Ephrin type-B receptor 4 (Homo sapiens), P54760 | EphB4 LBD / TNYL-RAW-Alexa532 peptide | inhibition, % at 7 µM | hit rate 0.15% among 97,000 | AID 720, 2007;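 active means inhibition above the screen-wide mean inhibition plus 3 SD, cut at about 15% in these data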;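 further: 0% = DMSO wells and 100% = excess unlabeled TNYL-RAW peptide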
CYP2C19 activ = human CYP2C19 activators, primary screen, biochemical, luminescence; Cytochrome P450 2C19 (Homo sapiens), P33261; recombinant CYP2C19, luciferin-H EGE luminescence; hits give high values; 0 = fully inhibited enzyme, 1 = untreated enzyme; activation factor at 5 µM; 96,000 tested, under 10 active;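 active means activation factor of at least 2 at 5 µM in the primary screen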;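 further: 0 = wells with 2.5 mM tranylcypromine and 1 = vehicle-only wells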
CYP2C9 activ = human CYP2C9 activators, primary screen, biochemical, luminescence. activation factor at 5 µM. hit rate 1.4% among 96,000. recombinant CYP2C9, luciferin-H conversion; hits give high values; factor 1 = untreated enzyme, 0 = blocked. Cytochrome P450 2C9 (Homo sapiens), P11712;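 active means activation factor of 2 or more for CYP2C9 at a 5 µM dose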;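 further: 0 = sulfaphenazole-blocked wells and 1 = vehicle-only wells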
Numbers without * were called inactive; x = no result shown.

SMILES | CYP2C19 inhib | CYP2C9 inh | EphB4 ephrin blk | CYP2C19 activ | CYP2C9 activ
CC(CN1CCCCC1)OC(=O)c1ccc(Cl)cc1 (stereo not drawn) | 37 | 3 | 2 | 0.6 | 1
O=C(O)CC(NC(=S)NCc1ccccc1)C(=O)O (stereo not drawn) | 8 | 62* | -5 | 0.9 | 0.4
O=C(NNC(=O)C1CCCN(c2ncccn2)C1)c1ccc(F)cc1 (stereo not drawn) | -3 | -20 | 1 | 1 | 1.2
N#Cc1c(SCC(=O)Nc2nccs2)nc2c(c1-c1ccco1)CCCC2 | 46 | 70* | 1 | 0.5 | 0.3
Cc1cc(/C=C(\C#N)C(=O)NCc2cccs2)c(C)n1-c1ccc([N+](=O)[O-])cc1 | x | x | -1 | x | x
CCOC(=O)N1CCN(Cc2nc3c(c(=O)n(C)c(=O)n3C)n2Cc2cc(C)ccc2C)CC1 | 27 | 12 | x | 0.7 | 0.9
Nc1cc(N)nc(SCC(=O)Nc2ccc(Br)cc2Cl)n1 | 74* | 56* | x | 0.3 | 0.4
Cc1ccccc1NC1=C/C(=N\S(=O)(=O)c2cccs2)c2ccccc2C1=O | 82* | 84* | 4 | 0.2 | 0.2
CC(C)(C)NS(=O)(=O)c1cnc(Cl)c(Cl)c1 | 90* | -1 | 0 | 0.1 | 1
CCCC(=O)c1cc(F)c(N2CCN(CCC#N)CC2)cc1C | 39 | 30 | 0 | 0.6 | 0.7
O=C(CSc1ccccn1)Nc1ccc(Br)cn1 | 54* | 15 | 10 | 0.5 | 0.9
Nc1cccnc1Sc1cc(Cl)cc(Cl)c1 | 48 | -72 | 0 | 0.5 | 1.7
COc1ccc(OC)c(NC(=O)CSc2nnc(CNC(=O)COc3ccc(Cl)cc3)o2)c1 | 61* | -10 | -1 | 0.4 | 1.1
CCCN(CCC)C(=O)CSc1nc2n[nH]c(C)c2c(=N)n1-c1ccc(OCC)cc1 | 32 | 34 | -9 | 0.7 | 0.7
Cc1ccc(S(=O)(=O)CCc2nc3ccccc3s2)cc1 | x | x | -4 | x | x
COCCCNC(=O)c1cccc(OC)c1OC | 56* | -8 | -4 | 0.4 | 1.1
O=C(CN1CCOCC1)Nc1ncc(Br)cc1Br | 2 | 2 | -5 | 1 | 1
COc1ccc(NC(=O)c2ccc(CNc3c(NC4CCCCC4)c(=O)c3=O)cc2)cc1OC | 20 | 43 | -5 | 0.8 | 0.6
Cc1ccc(-c2nn(C)c(=O)c3ccccc23)cc1CNC(=O)CSc1nc2ccccc2o1 | 4 | 42 | 3 | 1 | 0.6
O=C1OCC(CO)(CO)N=C1NNc1cc(Cl)ccc1Cl | 77* | 56* | 4 | 0.2 | 0.4
Cc1ccc(C(O)c2ccncc2)cc1 (stereo not drawn) | 72* | 78* | 8 | 0.3 | 0.2
CCOC(=O)C1=C(C)NC(=O)CC1c1ccccc1 (stereo not drawn) | 8 | -3 | 1 | 0.9 | 1
O=C(Nc1ccccc1C(F)(F)F)c1cccnc1 | 2 | -10 | -1 | 1 | 1.1
COc1ccc(CCNC(=O)CSc2nnc(CNC(=O)c3ccccc3F)o2)cc1OC | 6 | 15 | 1 | 0.9 | 0.8
O=c1cc(NCc2ccccc2)c2ccccc2o1 | 66* | -1 | 0 | 0.3 | 1
SMILES | CYP2C19 inhib | CYP2C9 inh | EphB4 ephrin blk | CYP2C19 activ | CYP2C9 activ
COc1ccc(-c2ccnc3nc(Sc4ncc(C(F)(F)F)cc4Cl)nn23)cc1 | 30 | 52* | -5 | 0.7 | 0.5
Cc1ccc(C(=O)CSc2nc(C)cc(=O)[nH]2)cc1 | 12 | 32 | -4 | 0.9 | 0.7
c1ccc(CNc2ncnc3c2cnn3-c2ccccc2)cc1 | 13 | 54* | -9 | 0.9 | 0.5
C1=C(CCNCC2CC2)CCCC1 | 54* | -56 | 5 | 0.5 | 1.6
N=c1nc(SCCC(=O)O)ss1 | -2 | 1 | -1 | 1 | 1
CCN(CC)CCNC(=O)CCn1c(=S)[nH]c2cc3c(cc2c1=O)OCO3 | -13 | 0 | 3 | 1.1 | 1
Cc1ccc(N2C(=O)c3ccc(C(=O)Nc4cccnc4)cc3C2=O)c(C)c1 | 21 | 12 | -1 | 0.8 | 0.9
CCn1c(SCCC(=O)Nc2ccccc2)nnc1-c1ccc(OC)cc1 | 93* | 62* | -6 | 0.1 | 0.4
Cn1c(COc2ccccc2)nnc1SCC(=O)Nc1ccc(S(N)(=O)=O)cc1 | 10 | 25 | 4 | 0.9 | 0.7
COC(=O)CSc1ccc2nnc(-c3ccc(F)cc3)n2n1 | 4 | 50 | 4 | 1 | 0.5
CCC(C)c1c(O)nc(SCC(=O)Nc2ccccc2)[nH]c1=O (stereo not drawn) | 73* | 76* | 2 | 0.3 | 0.2
CC(=O)Nc1ccc(NC(=O)CN(c2cccc(C)c2)S(C)(=O)=O)cc1 | 52* | 19 | 2 | 0.5 | 0.8
Cc1c(Cl)cccc1NC(=O)CN1C(=O)CSc2ncccc21 | 64* | -256 | 4 | 0.4 | 3.6*
COc1ccc(C2C(C#N)=C(N)Oc3c2c(C)nn3-c2ccccc2)cc1Cn1nc(C)c([N+](=O)[O-])c1C (stereo not drawn) | 31 | 85* | 4 | 0.7 | 0.2
Cc1nc2c(sc3nc4c(cc32)COC(C)(C)C4)c(=O)n1CC(=O)NCc1ccco1 | x | x | -10 | x | x
CC1CCc2cc(F)ccc2N1C(=O)c1ccc2c(c1)OCO2 (stereo not drawn) | 62* | 26 | -1 | 0.4 | 0.7
COc1ccc(C(=O)Nc2nnc(-c3ccco3)s2)cc1 | 54* | 17 | 4 | 0.5 | 0.8
Cc1c(NS(=O)(=O)N2CCCCC2)c(=O)n(-c2ccccc2)n1C | 74* | 10 | -1 | 0.3 | 0.9
Cc1ncc(N=Nc2ccc(F)cc2)c(-c2ccc(Cl)cc2)n1 | 3 | -6 | 0 | 1 | 1.1
COCCCNC(=O)c1ccc(Cn2c(=O)c3ccccc3n(Cc3cc(C)ccc3C)c2=O)cc1 | 75* | 82* | 0 | 0.3 | 0.2
COc1cc(C(=O)OCC(=O)Nc2cc(C)on2)cc(OC)c1OC | -5 | 11 | -10 | 1 | 0.9
CN(C)c1ccc(CN(C(=O)C2COc3ccccc3O2)C2CCS(=O)(=O)C2)cc1 (stereo not drawn) | 94* | 65* | -2 | 0.1 | 0.3
O=C(C1CCCCC1)N1CCCC(c2nc(-c3ccc(F)cc3)no2)C1 (stereo not drawn) | 31 | 48 | 2 | 0.7 | 0.5
CCc1ccc(NC(=O)c2noc3c2CCc2ccccc2-3)cc1 | 4 | -112 | 2 | 1 | 2.1*
Clc1ccc2c(NNc3ccccc3Cl)ccnc2c1 | 25 | 60* | 2 | 0.8 | 0.4
COc1ccc(-c2nc(-c3cccs3)c(-c3cccs3)[nH]2)cc1OC | 83* | 81* | -4 | 0.2 | 0.2
